NS1 function inh: qHTS Assay for Inhibitors of Influenza NS1 Protein Function; 270,000 compounds, 0.4% hits; AID 2326, 2010; Potency, µM (doses to about 46.1 µM), inactives show at the highest dose activity, positive = more growth; calls by dose curve; further: potency means the concentration at half of the fitted maximal effect; actives are rising curves; nearly all actives have a fitted effect of over 50% in size
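OD600 was taken as the measure of yeast growth restored by compound in an NS1-expressing S. cerevisiae strain. Cells had been washed out of glucose medium and diluted 1:100 into galactose -URA medium, pH 6.0.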
Pf growth 96h: Primary qHTS for delayed death inhibitors of the malarial parasite plastid, 96 hour incubation | P. falciparum luciferase reporter growth, 96 h | Potency, µM (top dose mostly 28.7 µM), inactives show at the highest dose activity change, negative = inhibition, actives largely listed as inhibitors | 320,000 compounds, 6.9% hits | AID 504834, 2011; further: potency means the concentration at half of the fitted maximal effect; on the % scale 0 is the no-effect control and ±100 the full control effect
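Cell-based qHTS: luciferase-tagged P. falciparum in erythrocytes (2% hematocrit, 0.05% parasitemia final) incubated with compounds for 96 hours, 37 C, 5% CO2; luciferase detection reagent then added and luminescence measured.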
Shiga inhibitor: A qHTS for Small Molecule Inhibitors of Shiga Toxin | AID 2315, 2010 | 290,000 compounds, 9.2% hits | Vero cells, Shiga toxin protein synthesis inhibition reporter | inhibition, % at 38.7 µM; in the data active means inhibition mostly above about 28%, no sharp cut-off; inactive means mostly below about 43%; further: 0% is about no effect
CHX counter: Cycloheximide Counterscreen for Small Molecule Inhibitors of Shiga Toxin. cell reporter, cycloheximide protein synthesis inhibition counterscreen. max response, %. 300,000 compounds, 12% hits. AID 2314, 2010; in the data active means max response mostly above about 13%, no sharp cut-off; inactive means mostly below about 14%; further: read at 38.3 µM for the half of the compounds with a filed dose; 0% is about no effect
Pf growth 48h: Primary qHTS for delayed death inhibitors of the malarial parasite plastid, 48 hour incubation; P. falciparum luciferase growth in erythrocytes, 48 h; Potency, µM (series often up to 28.7 µM), for inactives: at the top dose activity change, negative = inhibition, most hits filed as inhibitors; 310,000 compounds, 5.9% hits; AID 504832, 2011; further: potency means the concentration at half of the fitted maximal effect; on the % scale 0 is the no-effect control and ±100 the full control effect
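Cell-based growth assay: transgenic P. falciparum expressing firefly luciferase, cultured in red cells within RPMI 1640 containing 0.5% w/v Albumax, 24 mM bicarbonate and gentamycin. A drop in luciferase activity indicates inhibition.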
Giardia FBPA inh: qHTS Assay for Inhibitors of Fructose-1,6-bisphosphate Aldolase from Giardia Lamblia | A8B2U2 | purified Giardia FBPA | Potency, µM (top dose mostly 59.6 µM), for inactives: at the highest dose activity, negative = inhibition, most hits filed as inhibitors | 290,000 compounds, 0.71% hits | AID 2451, 2010; further: potency means the concentration at half of the fitted maximal effect; on the % scale 0 is the no-effect control and ±100 the full control effect; nearly all actives have a fitted effect of over 55% in size
Target sequence (A8B2U2 whole entry, looked up): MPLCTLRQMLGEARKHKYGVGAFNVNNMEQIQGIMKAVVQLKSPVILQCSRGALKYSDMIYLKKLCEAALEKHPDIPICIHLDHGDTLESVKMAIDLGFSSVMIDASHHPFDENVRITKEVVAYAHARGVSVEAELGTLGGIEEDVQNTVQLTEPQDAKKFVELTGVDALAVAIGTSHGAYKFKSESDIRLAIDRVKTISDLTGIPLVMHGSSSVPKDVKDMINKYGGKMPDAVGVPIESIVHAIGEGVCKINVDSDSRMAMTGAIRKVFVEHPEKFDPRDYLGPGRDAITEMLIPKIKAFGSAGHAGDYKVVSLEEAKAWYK
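Giardia FBPA (40 nM reagent) was preincubated 10 min at RT with compound (up to 57.5 uM final), then substrate plus GAPDH/TPI/NAD/arsenate coupling system with diaphorase/resazurin was added; resorufin fluorescence (525/598 nm) was read after 20 min.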
Active calls of the source: *; i = inactive; ? = inconclusive; / = no result shown; [ ] = another dose, or the depositor's remark. Most compounds without a hit are left out; they make up all but 21% or so of the library. Unless noted, the call rests on the fitted dose curve; in most records, active means well fitted curve in the direction sought with a large enough effect; inconclusive means small, poorly fitted or top-dose-only effect, or another doubt; inactive means no such curve, though single readings can be large; an effect the other way counts as inactive or inconclusive.

SMILES	NS1 function inh	Pf growth 96h	Shiga inhibitor	CHX counter	Pf growth 48h	Giardia FBPA inh
O=C(OCCO)c1ccccc1O	/	/	4	4	/	1%
CN(Cc1cccnc1)C(=O)c1ccc2nc(Cc3ccccc3F)oc2c1	-13%	25%	61*	43*	14%	-2%
CCCCC(=O)OCC(=O)c1ccc(OCC)cc1	-2%	?	22*	58*	19%	0%
O=C(NCC1CC1(Cl)Cl)Nc1ccc(Cl)c(Cl)c1 (configuration not stated)	-86%	?	94*	15	?	-15%
Cc1cc(OCC(=O)c2ccc(Br)cc2)ccc1N1C(=O)CCC1=O	11%	?	39	21	/	13%
COCCc1nc2ccc(C(=O)N(C)Cc3cccc(-n4cccn4)c3)cc2o1	-12%	?	82*	62*	0%	/
Fc1ccc(/C=N/NC(=S)Nc2cccnc2)cc1F	/	-51%	-1	5	4%	-6%
O[C@@H]1CO[C@H]2[C@@H]1OC[C@@H]2O	/	-8%	/	/	6%	/
COc1cc(/C=C/C(=O)N2CCN(Cc3ccccc3)CC2)cc(OC)c1OC	-3%	?	11	-6	/	-3%
COc1ccc(NC(=O)COC(=O)c2ccc(S(=O)(=O)N(C)c3ccccc3OC)cc2)c(OC)c1	7%	1%	-12	-3	-10%	1%
CCOCC(=O)Nc1cc(C(=O)Nc2ccc(F)cc2)ccc1Cl	-1%	81%	33*	29*	50%	-2%
CCN1CCN(CCC(=O)Nc2ccc(F)c(F)c2)CC1	6%	21%	-2	0	10%	-4%
O=C(O)CCC(=O)NCC(=O)c1ccc(F)cc1	5%	10%	9	5	-10%	12%
CCCC1=NN2C(=N)/C(=C\c3ccc(OCCOc4ccc(NC(C)=O)cc4)c(OC)c3)C(=O)N=C2S1	5%	?	-8	3	-11%	-9%
COCCn1c(SC(C)C(=O)Nc2ncc(Cl)cc2Cl)nc2ccccc21 (configuration not stated)	-3%	/	-7	-10	?	8%
O=C(NCc1ccc(Cl)cc1)c1noc2c1CCCCC2	-36%	9.3µM*	47*	32*	43%	1%
CCOC(=O)C1CCN(C(=S)NC(=O)c2cccs2)CC1	0%	2%	47	29*	?	?
CC1Sc2n(c3ccccc3[n+]2C)N=C1c1ccccc1 (configuration not stated)	0%	-102%	-14	-8	0.93µM*	3%
COc1ccc(/C=C\c2nc(=O)c3ccccc3o2)cc1	/	-27%	135*	60*	?	13%
c1ccc(-c2oc3ncnc(NCCCn4ccnc4)c3c2-c2ccccc2)cc1	-35%	22%	-14	0	13µM*	17%
Cc1cc(=O)oc2cc(O)c(CN(C)CC(=O)O)cc12	0%	/	/	/	/	/
CC1CCN(S(=O)(=O)c2ccc3nc(N4CCN(c5ccccc5)CC4)ccc3c2)CC1	-2%	10µM*	17	-7	-3%	/
CC1(C)C(=O)NCCN1C(=O)c1ccc2nc(Cc3ccccc3F)oc2c1	5%	?	21	9	3%	/
COc1cc(C2CC(=O)Oc3ccc(O)cc32)cc(OC)c1OC (configuration not stated)	/	/	i	9	/	?
Cc1ccc(NC(=O)NCC2CC2(Cl)Cl)cc1 (configuration not stated)	-19%	131%	125*	31*	103%	14%
CC1(C)Cc2nc3sc4c(NCCO)ncnc4c3cc2CS1	3%	?	26	20*	?	-9%
